For assay [1], the target named is Cellular tumor antigen p53 (Homo sapiens) (UniProt P04637). Nature of the assay: Primary qHTS for small molecule compounds that upregulate eGFP-tagged delta133p53alpha (in N-terminal) cells. (AID 2060322). Further: nearly all actives have a fitted effect of over 75% in size. Further: potency means the concentration at half of the fitted maximal effect.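 On activation: series mostly up to about 56 µM; 0% = DMSO vehicle and 100% = reference activator.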 The settings on record: NCI-H358 eGFP-delta133p53alpha fluorescence, 24 h; activation: active compounds read high. Summed up: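 NCI-H358 cells pre-induced 24 h with 10 ng/ml doxycycline to express N-terminal eGFP-delta133p53alpha, then dosed 24 h at 37C without doxycycline; fixed, Hoechst-stained, GFP intensity by laser scanning cytometry, normalized to DMSO (0%) and 57.5 uM 5-azacytidine (100%).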
(qHTS replaces the single test concentration by a dilution series.)

For assay [2], the target named is Aldehyde dehydrogenase, mitochondrial (Homo sapiens) (UniProt P05091). The experiment in a line: qHTS for Inhibitors of the Aldehyde Dehydrogenase Family (ALDH2) Primary screen (AID 2061308).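 Further: plate controls were vehicle for no effect and reference inhibitor for full effect; nearly all actives have a fitted effect of over 55% in size.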
For assay [3], the target named is Retinaldehyde dehydrogenase 3 (Homo sapiens) (UniProt P47895). The experiment in a line: qHTS for Inhibitors of the Aldehyde Dehydrogenase Family (ALDH1A3) Primary screen (AID 2061315).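 Further: plate controls were DMSO vehicle for no effect and reference inhibitor for full effect.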

The values below come from PubChem BioAssay (NCATS).

Records with an inconclusive call do not appear. A number with no mark means an inactive call. Active and inactive are the calls of the source. The call rests on the fitted dose curve; in most records, active means well fitted curve in the direction sought with a large enough effect; inconclusive means small, poorly fitted or top-dose-only effect, or another doubt; inactive means no such curve, though single readings can be large; an effect the other way counts as inactive or inconclusive. Peptide text beside a SMILES is read from it. * marks the point of attachment. Hexanoyl = CCCCCC(=O)*

Chain of Cellular tumor antigen p53 (Homo sapiens) (P04637 whole entry, looked up): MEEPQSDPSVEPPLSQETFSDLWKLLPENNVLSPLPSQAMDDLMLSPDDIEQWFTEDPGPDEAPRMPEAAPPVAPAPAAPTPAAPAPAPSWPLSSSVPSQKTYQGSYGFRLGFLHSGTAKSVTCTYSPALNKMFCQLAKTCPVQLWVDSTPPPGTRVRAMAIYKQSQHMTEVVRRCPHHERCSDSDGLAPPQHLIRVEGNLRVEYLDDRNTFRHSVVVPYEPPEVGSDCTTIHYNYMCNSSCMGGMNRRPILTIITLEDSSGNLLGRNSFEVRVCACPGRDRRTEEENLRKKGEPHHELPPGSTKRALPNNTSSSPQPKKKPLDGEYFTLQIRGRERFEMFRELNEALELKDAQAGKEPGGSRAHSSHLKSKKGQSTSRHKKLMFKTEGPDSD

For `C=C1CC[C@@H]2[C@](C)(CO)[C@H](O)CC[C@@]2(C)[C@@H]1C/C=C1/C(=O)OCC1O` (some centres not stated), in assay [1], the Potency is 23.9 µM (active). Moreover, the Potency entry in assay [2] and in assay [3] was “inactive” in each case.

`C=C1CCC2C(C)(C)CC(=O)CC2(C)C1CCC(C)CCO` (configuration not stated): the activation in assay [1] was 6.25%. The Potency result in assay [2] and in assay [3] was “inactive” in each case.

For `O=C(Nc1cccc2cccnc12)c1ccc(N2C(=O)[C@@H]3C4C=CC(C4)[C@@H]3C2=O)cc1`, the activation in assay [1] is 2.33%. For the same compound, the Potency entry in assay [2] and in assay [3] was “inactive” in each case.

As for `CC(C)=C[C@@H]1[C@H](CO[C@@H]2O[C@H](CO)[C@@H](O)[C@H](O)[C@H]2O)C1(C)C`, in assay [1], the activation is -9.82%. Besides, the Potency entry in assay [2] and in assay [3] was “inactive” throughout.

With `CCCCCC(=O)N1CCC[C@H]1C(=O)N[C@@H](Cc1ccc(O)cc1)C(=O)OC` (Hexanoyl-Pro-Tyr-OMe), the activation in assay [1] is -3.57%. Besides, the Potency entry in assay [2] and in assay [3] was “inactive” each time.

Regarding `COc1cc2c(cc1O)[C@H](c1ccc(O[C@@H]3O[C@H](CO)[C@@H](O)[C@H](O)[C@H]3O)c(OC)c1)[C@@H](CO)[C@](O)(CO)C2`, the activation in assay [1] is -15.3%. For the same compound, the Potency entry in assay [2] and in assay [3] was “inactive” throughout.

In the case of `CC(=O)C1CCC(=O)N1Cc1ccccc1` (configuration not stated), in assay [1], the activation was -13.7%. The Potency entry in assay [2] and in assay [3] was “inactive” each time.

In the case of `C/C=C/C=C/C=C/C(=O)O[C@@H]1[C@@H](OC)C2=C(C(=O)N(C(CCC(=O)O)C(=O)O)C2)[C@@]2(C)CCCC(C)(C)[C@H]12` (some centres not stated), the activation in assay [1] was -27.5%. In addition, the Potency entry in assay [2] and in assay [3] was “inactive” throughout.

With `COc1cccc(CN(C(=O)CC(C)(C)C)[C@H]2C[C@H](C(=O)N3CCNCC3)N(Cc3ccc4c(c3)OCO4)C2)c1`, the activation in assay [1] is 1%. In addition, the Potency entry in assay [2] and in assay [3] was “inactive” throughout.
